# CYP2C19 activ – increases human CYP2C19 enzyme activity | P33261 | recombinant CYP2C19, luciferin-H EGE luminescence; hits give high values; 0 = fully inhibited enzyme, 1 = untreated enzyme | activation factor at 5 µM | 96,000 tested, under 10 active;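 active = activation factor of at least 2 at 5 µM in the primary screen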;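 also: 0 = wells with 2.5 mM tranylcypromine and 1 = vehicle-only wells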
# Target sequence (P33261 whole entry, looked up): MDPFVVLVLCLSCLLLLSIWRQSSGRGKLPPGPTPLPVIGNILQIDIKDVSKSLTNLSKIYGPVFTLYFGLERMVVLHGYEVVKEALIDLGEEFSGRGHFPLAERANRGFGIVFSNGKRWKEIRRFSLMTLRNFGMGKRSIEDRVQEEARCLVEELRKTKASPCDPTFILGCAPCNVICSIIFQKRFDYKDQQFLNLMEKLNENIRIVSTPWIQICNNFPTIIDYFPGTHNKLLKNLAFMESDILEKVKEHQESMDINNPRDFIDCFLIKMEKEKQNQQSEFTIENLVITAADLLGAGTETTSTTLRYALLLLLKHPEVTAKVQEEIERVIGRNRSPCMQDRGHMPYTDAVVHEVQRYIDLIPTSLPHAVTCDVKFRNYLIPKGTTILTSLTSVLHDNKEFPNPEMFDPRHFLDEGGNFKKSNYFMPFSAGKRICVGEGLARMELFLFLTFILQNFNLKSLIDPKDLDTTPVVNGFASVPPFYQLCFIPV
# CYP2C19 inh – inhibitors of human CYP2C19. P33261. CYP2C19 Supersomes, luciferin-H EGE luminescence, 30 min. inhibition, % at 5 µM. hit rate 21% among 96,000;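 active = CYP2C19 inhibition above a set limit at 5 µM in the primary screen, cut at about 50% in these data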;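 also: plate controls were negative control wells for no effect and 2.5 mM tranylcypromine positive control for full effect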
# CYP2C9 inhib – human CYP2C9 inhibition. P11712. CYP2C9 Supersomes, luciferin-H conversion, luminescence. inhibition, % at 5 µM. hit rate 20% among 96,000. AID 777;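 active = blocking of liver enzyme CYP2C9 beyond about 50% at 5 µM, limit read from the data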
# PostGolgi ctrl – yeast control strain growth, post-Golgi counter-screen | hit rate 5% among 98,000 | inhibition, % at 10 µM | efflux-deficient yeast background strain, growth absorbance A615, 16 h
# CYP2C9 activ – CYP2C9 (human) activation | recombinant CYP2C9, luciferin-H conversion, luminescence; hits give high values; factor 1 = untreated enzyme, 0 = blocked | activation factor at 5 µM | hit rate 1.4% among 96,000 | AID 1024;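 active = activation factor of 2 or more for CYP2C9 at a 5 µM dose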;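 also: 0 = sulfaphenazole-blocked wells and 1 = vehicle-only wells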
# PostGolgi yeast – growth inhibition of a yeast mutant, post-Golgi transport screen. post-Golgi transport phenotypic cell assay. inhibition, % at 10 µM. hit rate 0.9% among 98,000;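 also: yeast cells grown in 1536-well plates; yeast grown about 18 h at 30C before absorbance read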
# Active calls of the source: *; nt = no result given. Most compounds without a hit are left out; they make up all but 32% or so of the library. Rule as the data show it, unless noted: active = inhibition above about 30%; inactive = the rest.
SMILES,CYP2C19 activ,CYP2C19 inh,CYP2C9 inhib,PostGolgi ctrl,CYP2C9 activ,PostGolgi yeast
Cc1ccc2cc(C#N)c(N3CCCN(S(=O)(=O)c4ccccc4)CC3)nc2c1,0.6,37,40,24,0.6,12
CCOC(=O)c1ccc(NC(=O)CCNS(=O)(=O)c2ccc3c(c2)oc(=O)n3C)cc1,0.9,10,-30,4,1.3,6
C/C(CC(=O)NCCCN1CCOCC1)=N\NC(=O)COc1ccc(Cl)cc1,1,-4,-12,8,1.1,4
O=C(CSc1nnc(Nc2ccccc2)s1)NCc1ccco1,0.6,42,37,1,0.6,-8
COc1ccc(Nc2nc(N3CCCC3)nc(N3CCCC3)n2)c(OC)c1,1,-2,-7,24,1.1,-5
O=C(Nc1ccncc1)C1(c2ccccc2)CCCC1,0,100*,95*,8,0.1,16
OC(CSc1ccccc1Cl)CN1CCN(c2ccc(F)cc2)CC1 (stereo unspecified),0.7,32,-9,31*,1.1,28
Cc1cc(=O)[nH]c(N2CCN(Cc3ccccc3)CC2)n1,1.2,-19,2,1,1,1
Cc1ccccc1NC(=O)c1ccccc1O,0.9,10,16,12,0.8,-1
N#Cc1ccsc1NC(=O)COC(=O)CCCSc1nc2ccccc2s1,0.8,18,35,6,0.6,-5
COc1ccc(C2C3=C(CC(C)(C)CC3=O)Nc3cc4c(cc32)OCO4)cc1 (stereo unspecified),0.7,32,70*,22,0.3,9
CC(C)(C)C(=O)CNS(=O)(=O)c1ccc(S(=O)(=O)NC2CCCC2)cc1,0.1,89*,47,1,0.5,2
O=S(=O)(c1ccc(Oc2ccc(Br)cc2F)nc1)N1CCCCC1,nt,nt,nt,37*,nt,0
Cn1nnnc1SCC(=O)Nc1ccccc1N1CCCCC1,nt,nt,nt,3,nt,13
COc1cc(N2CN=c3s/c(=C\c4ccccn4)c(=O)n3C2)cc(OC)c1OC,0.8,22,56*,-11,0.4,-2
CCOC(=O)c1cc(-c2ccc(OC)cc2)nc2c1c(C)nn2CCC#N,0.8,18,19,28,0.8,-7
O=C(O)CC(NS(=O)(=O)c1ccc(Br)cc1)c1ccco1 (stereo unspecified),1.1,-12,-10,2,1.1,-6
Cc1noc(C)c1C(=O)NCCCc1ccccc1,0.5,53*,53*,24,0.5,-6
CCOC(=O)c1c(C2COc3ccccc3O2)csc1N (stereo unspecified),0.1,91*,80*,22,0.2,8
O=C(NCc1nnc(SCC(=O)N2CCCC2)o1)c1c(F)cccc1Cl,1,3,13,9,0.9,2
Clc1ccc2c(NCc3ccco3)ncnc2c1,0.2,79*,55*,12,0.4,9
CCCCN(C)C1=Nc2cccc3cccc1c23,0.9,10,-6,3,1.1,-6
CC(=O)NC1C(=O)N(C)c2ccc(Br)cc21 (stereo unspecified),1.1,-5,-1,-3,1,-4
O=C(CN(C(=O)CNC(=O)c1ccco1)c1ccc2c(c1)OCO2)NC1CCCCC1,0.3,73*,95*,-3,0,8
O=C1CSC(c2ccc(F)cc2)N1c1nnc(C23CC4CC(CC(C4)C2)C3)s1 (stereo unspecified),0.6,41,42,17,0.6,2
CCOC(=O)Cc1csc(NC(=O)CSc2nc3cccnc3n2CC)n1,0.9,6,-26,10,1.3,-6
C(=N\n1cnnc1)/c1ccc(OCc2cccc3ccccc23)cc1,0.6,38,81*,28,0.2,4
O=C(CN(Cc1ccccc1)C(=O)CCC(=O)Nc1nccs1)NCc1ccco1,0.4,61*,26,6,0.7,-9
